From PubChem BioAssay
TRPM1 prom inh – inhibitors of MITF-driven TRPM1 promoter in melanoma cells | inhibition, % at 12.5 µM | hit rate 0.83% among 330,000 | AID 488899 | SK-MEL-5 TRPM1 promoter luciferase, 24 h;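 active = mean inhibition across replicates of 60% or more, whatever share of single replicates reaches that level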
PAX8 reporter – PAX8 transcriptional activity inhibition. RMG-I TPO-luciferase reporter, SteadyGlo, 24 h. inhibition, % at 12.6 µM. hit rate 1.2% among 360,000;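 active = mean replicate inhibition at least 60% with every replicate also reaching 60%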;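 also: luciferase light reporting Pax8 driven TPO promoter activity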
Shn3 3UTR inh – inhibitors of Schnurri-3 3'UTR reporter in osteoblasts; Clone20 osteoblast Shn3 3'UTR firefly luciferase, 24 h; inhibition, % at 12.5 µM; hit rate 0.52% among 360,000; AID 588674;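 active = mean inhibition of at least 75% with every replicate also reaching 75%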
aSyn UTR inh – MLPCN primary screen, SNCA 5' untranslated region; alpha-synuclein 5'UTR reporter, inhibitor activity; inhibition, % (tested at 7.5 µM); hit rate 0.82% among 300,000; AID 1813; in the data active = inhibition above about 60%;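 also: H4 neuroglioblastoma cells stably carrying SNCA 5'UTR luciferase fusion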
EBV LMP1 NFkB – Epstein-Barr LMP1 NF-kappaB reporter inhibition; LMP1-induced NF-kappaB luciferase reporter cells, luminescence; inhibition, % at 12.5 µM; hit rate 0.69% among 350,000; AID 504558; in the data active = inhibition above about 41%
Each line names hits and unclear results; the compound was inactive in the other large screens; ! = repeats disagree. Sampled rows, rich in hits. Any-hit rate of the full collection: about 2.1%.

CSc1ccccc1-c1n[nH]c(=S)o1	none
O=C(NCC1COc2ccccc2O1)C1CCC(CNc2c(N3CCCCC3)c(=O)c2=O)CC1 (configuration not stated)	none (no result: aSyn UTR inh)
Cc1ccc(S(=O)(=O)N(C)C[C@@H]2OCCCC[C@H](C)Oc3ccc(NS(=O)(=O)c4ccc(F)cc4)cc3C(=O)N([C@@H](C)CO)C[C@@H]2C)cc1	none (no result: TRPM1 prom inh, Shn3 3UTR inh, aSyn UTR inh, EBV LMP1 NFkB)
Cc1ccc(S(=O)(=O)Nc2ccccc2F)cc1C(=O)NNC(=O)c1csc(N2CCOCC2)n1	none
Nc1nc(N)c2cc(Sc3ccc4ccccc4c3)ccc2n1	PAX8 reporter 68.5, aSyn UTR inh 96.1 (no result: TRPM1 prom inh, EBV LMP1 NFkB)
CN=c1scc(-c2cccs2)n1/N=C/c1ccc(O)c(O)c1O	none
O=C1C=CC(=O)N1CCNc1ncc(C(F)(F)F)cc1Cl	PAX8 reporter inconclusive, Shn3 3UTR inh 85.9
COc1ccc(-c2cc3c(=O)n(CC(=O)NCCCN4CCC(Cc5ccccc5)CC4)ncn3n2)cc1	TRPM1 prom inh 71, aSyn UTR inh 96
COc1ccc(/C=C/C(=O)OCC(=O)Nc2ccc(C)cc2)cc1S(=O)(=O)N1CCOCC1	PAX8 reporter 76.3
Cc1cccc(N2CCN(S(=O)(=O)c3ccc4c(c3)CCN4C(=O)CCC(=O)O)CC2)c1C	none (no result: PAX8 reporter, aSyn UTR inh)
CCOc1ccc(CCN2C(=S)N([C@@H](CC(C)C)CN3CCCC3CN3C(=S)NC[C@@H]3Cc3ccc(O)cc3)C[C@@H]2Cc2ccccc2)cc1 (some centres not stated)	none (no result: aSyn UTR inh)
O=C(CCc1nc2ccccc2c(=O)[nH]1)Nc1nnc(SCc2ccc(Cl)cc2)s1	none
C[C@@H]1[C@H]2[C@@H]3CC[C@@H](C3)[C@H]2CN[C@H]1c1cn(Cc2ccccc2)c2ccccc12	none (no result: aSyn UTR inh)
COc1cccc(Nc2nnc(SCN3C(=O)c4ccccc4C3=O)s2)c1	PAX8 reporter 84.0
COc1ccc(NC(=O)c2cc3ccccc3oc2=O)cc1	EBV LMP1 NFkB 73.4 (no result: TRPM1 prom inh, aSyn UTR inh)
Cc1ccc(N=c2ssnc2Cl)cc1	Shn3 3UTR inh 87.7
Cc1ccc(S(=O)(=O)N2CCN(c3ncnc4sccc34)CC2)cc1	Shn3 3UTR inh 87.1 (no result: PAX8 reporter)
FC(F)(F)c1ccccc1CNCc1ccncc1	none
COc1ccc(S(=O)(=O)N2CCOCC2)cc1NC(=O)COC(=O)CCS(=O)(=O)c1ccc(C)cc1	EBV LMP1 NFkB 67.8 (no result: aSyn UTR inh)
O=S(=O)(Nc1ccccc1)c1ccc(-c2cnc(C3CC3)o2)cc1	none
O=[N+]([O-])c1cc(-c2cnc3ccccc3n2)ccc1Cl	none
CC1(OC(=O)CCc2ccccc2)C(=O)C=C2C=C(c3ccc(C#N)cc3)N(CC3CC3)C=C2C1=O (configuration not stated)	none
CC(C)N=c1cc2n(-c3ccc(Cl)cc3)c3ccccc3nc-2cc1Nc1ccc(Cl)cc1	TRPM1 prom inh 74
Cc1cccc(-c2noc(CN(C(=O)C(c3ccccc3)c3ccccc3)C(C)C)n2)c1	Shn3 3UTR inh 84.4 (no result: TRPM1 prom inh)
O=C(Oc1c(CN2CCOCC2)cc(Cl)c2cccnc12)c1ccccc1	TRPM1 prom inh 64.1
CCn1c(-c2cccn(Cc3ccc(Cl)cc3Cl)c2=O)n[nH]c1=S	none
NC(=S)N/N=C/c1ccc2ccccc2c1	none
O=C1NC[C@H](c2ccccc2)OC(=O)[C@H](Cc2ccc(F)cc2)C/C=C\C[C@H]1CC(=O)N(CCO)Cc1ccccc1	PAX8 reporter 82.6 (no result: aSyn UTR inh)
O=C(c1ccc(-c2cccc(Cl)c2Cl)o1)N1CCOCC1	none
COc1ccc(Nc2oc(COc3ccc(C)cc3)nc2C#N)cc1	aSyn UTR inh 67.9 (no result: PAX8 reporter)
O=c1[nH]c2cc(Cl)c(Cl)cc2o1	none (no result: aSyn UTR inh)
O=C1NC[C@@H](c2ccccc2)OC(=O)[C@H](Cc2ccc(F)cc2)C/C=C\C[C@H]1CC(=O)N(CCO)Cc1ccccc1	none (no result: aSyn UTR inh)
O=C(Nc1ccc(S(=O)(=O)Nc2ncccn2)cc1)c1cccnc1	none
COc1ccc2c(c1)c(CC(=O)Nc1ccc(C(C)=O)cc1)c(C)n2C(=O)c1ccc(Cl)cc1	none
Cc1cc(OCC(=O)Nc2cnn(CCCC(=O)O)c2)ccc1[N+](=O)[O-]	none
O=C(NCCc1ccccc1)c1ccccc1Cl	EBV LMP1 NFkB 45.6
